Test systems include ALK; ANKK1; AURKA; AURKB; AURKC; AXL; BLK; BMPR1A; BMPR1B; BMPR2; BMX; BRAF; BRSK1.
Conditions in all cases: concentration: 1 μM, replicates: in singlicate; n = 1
Another test deals with T1, AMPK-alpha1.
T1 construct: gene PRKAA1

The subject of the next test is T2, AMPK-alpha2.
T2 construct: gene PRKAA2

In another test the test system is T3, ARK5.
T3 construct: gene NUAK1

A further test deals with T4, ASK1.
T4 construct: gene MAP3K5

For the next test, the system named is T5, ASK2.
T5 construct: gene MAP3K6

The next test relates to T6, BIKE.
T6 construct: gene BMP2K

Another test concerns T7, BRK.
T7 construct: gene PTK6
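Further: KINOMEscan kinase panel screen.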

On to `Cc1nnc(-c2ccc(C)c(-c3ccc(C(=O)O)cc3)c2)o1` [GW608005], for which the “%Inh” value came out at 1% with ALK; 0% in the test on AMPK-alpha1; 0% in the test with AMPK-alpha2; 0% with ANKK1; 11% with ARK5; 0% in the test with ASK1. Moreover, the “%Inh” value in the test on ASK2 is listed as 0%; in the test on AURKA, 0%; with AURKB it was 0%; in the test with AURKC, 6%; in the test on AXL it was 0%; with BIKE, 0%. For the same compound, the “%Inh” value with BLK came out at 31%; with BMPR1A, 0%; in the test with BMPR1B, 0%; in the test with BMPR2, 0%; in the test with BMX, 0%; with BRAF, 0%. Also, the “%Inh” value with BRK was 0%; with BRSK1 it was 2%.

For the compound `COC(=O)c1c(-c2ccccc2)c2cc(C)ccc2c(=O)n1Cc1ccccc1`, the “%Inh” value with ALK is on record as 0%; in the test on AMPK-alpha1 it was 0%; in the test with AMPK-alpha2, 0%; in the test on ANKK1, 0%; with ARK5, 4%; in the test with ASK1 it was 0%. Also, the “%Inh” value in the test on ASK2 amounted to 0%; with AURKA, 0%; in the test with AURKB, 9%; with AURKC, 0%; with AXL, 0%; with BIKE, 0%. Also, the “%Inh” value in the test with BLK amounted to 0%; with BMPR1A it was 0%; in the test on BMPR1B it was 0%; in the test on BMPR2 it was 0%; in the test with BMX it was 19%; in the test on BRAF, 79%. In addition, the “%Inh” value in the test on BRK and in the test on BRSK1 was 0% each time.

Turning to `Cc1ccc(-c2ccc3c(ccc4sc5c(c43)NC[C@@H](C)N=C5N(C)C)n2)cn1`, the “%Inh” value in the test with ALK was found to be 4%; in the test with AMPK-alpha1, 0%; in the test with AMPK-alpha2, 0%; in the test with ANKK1 it was 0%; with ARK5, 0%; with ASK1 it was 0%. Besides, the “%Inh” value in the test with ASK2, with AURKA, with AURKB, in the test with AURKC, with AXL and with BIKE was 0% throughout. The “%Inh” value with BLK, in the test with BMPR1A, with BMPR1B, in the test on BMPR2, with BMX and in the test with BRAF was 0% each time. The “%Inh” value in the test with BRK and in the test with BRSK1 was 0% each time.

Take `COc1cc2nccc(Nc3cccc(Oc4ccccc4)c3)c2cc1OC.Cl` [GW284543]: the “%Inh” value with ALK is reported as 1%; in the test on AMPK-alpha1, 12%; in the test on AMPK-alpha2 it was 0%; in the test on ANKK1, 0%; in the test with ARK5, 0%; in the test on ASK1, 0%. Also, the “%Inh” value in the test on ASK2 amounted to 0%; in the test on AURKA, 5%; with AURKB, 0%; in the test on AURKC it was 0%; with AXL, 0%; with BIKE, 1%. In addition, the “%Inh” value stood at 69% with BLK; 0% in the test with BMPR1A; 0% in the test on BMPR1B; 0% with BMPR2; 0% with BMX; 0% in the test on BRAF. In addition, the entries for the “%Inh” value in the test on BRK and with BRSK1 were 60% and 0%, respectively.

In the case of `Cl.c1ccc(Cn2cnc3cc(Nc4ncnc5ccccc45)ccc32)cc1` [GW272142], the “%Inh” value is 21% in the test with ALK; 0% in the test on AMPK-alpha1; 0% in the test on AMPK-alpha2; 0% in the test on ANKK1; 0% with ARK5; 4% in the test on ASK1. Also, the “%Inh” value in the test with ASK2 was 2%; in the test with AURKA, 0%; in the test on AURKB, 19%; with AURKC it was 14%; in the test on AXL, 0%; in the test with BIKE, 34%. The “%Inh” value in the test on BLK is on record as 0%; with BMPR1A it was 0%; in the test with BMPR1B, 0%; in the test on BMPR2, 0%; in the test with BMX, 6%; in the test on BRAF it was 0%. Also, the “%Inh” value in the test with BRK amounted to 11%; in the test with BRSK1 it was 4%.

On to `O=C(Nc1n[nH]c2nc(-c3ccccc3)c(Br)cc12)C1CC1` [SB-708998], for which the “%Inh” value stood at 1% in the test on ALK; 12% in the test on AMPK-alpha1; 18% with AMPK-alpha2; 14% in the test on ANKK1; 0% in the test with ARK5; 0% in the test with ASK1. In addition, the “%Inh” value in the test on ASK2 is recorded as 0%; with AURKA it was 7%; in the test with AURKB, 4%; in the test on AURKC it was 36%; with AXL, 0%; with BIKE, 28%. For the same compound, the “%Inh” value in the test on BLK is 8%; with BMPR1A it was 16%; in the test on BMPR1B, 0%; in the test on BMPR2, 0%; with BMX, 7%; in the test with BRAF, 31%. Further, the “%Inh” value came to 0% in the test with BRK and 60% with BRSK1.

In the case of `Cn1c(=O)c(F)c(Nc2ccc(I)cc2F)c2c(=O)n(OC[C@H](O)CO)cnc21`, the “%Inh” value in the test with ALK worked out at 0%; in the test with AMPK-alpha1, 0%; with AMPK-alpha2, 13%; in the test with ANKK1, 0%; with ARK5 it was 0%; in the test with ASK1, 0%. Besides, the “%Inh” value is 0% in the test with ASK2; 0% with AURKA; 9% with AURKB; 30% with AURKC; 10% in the test on AXL; 30% in the test with BIKE. In addition, the “%Inh” value with BLK is listed as 9%; with BMPR1A it was 0%; in the test with BMPR1B, 0%; in the test on BMPR2, 0%; with BMX it was 0%; with BRAF, 0%. In addition, the “%Inh” value in the test on BRK is on record as 2%; in the test on BRSK1 it was 0%.

Turning to `COc1ccc(Nc2nccc(N3CCC(NS(=O)(=O)c4ccc(NC(C)=O)cc4)C3)n2)cc1` (stereo not shown) [GSK1379729], the “%Inh” value was 16% in the test on ALK; 20% in the test with AMPK-alpha1; 17% in the test with AMPK-alpha2; 8% in the test with ANKK1; 25% in the test on ARK5; 7% in the test on ASK1. For the same compound, the “%Inh” value turned out to be 9% in the test with ASK2; 7% with AURKA; 14% in the test with AURKB; 30% with AURKC; 23% in the test on AXL; 18% with BIKE. The “%Inh” value with BLK came out at 26%; with BMPR1A, 21%; in the test on BMPR1B, 3%; with BMPR2 it was 0%; in the test on BMX, 12%; with BRAF it was 16%. For the same compound, the “%Inh” value with BRK is listed as 18%; in the test on BRSK1, 2%.

For the compound `CCC(=O)c1c(-c2ccccc2)c2cc(Cl)ccc2c(=O)n1Cc1cc(S(C)(=O)=O)n(CCC(C)(C)O)n1`, the “%Inh” value in the test on ALK is 0%; in the test on AMPK-alpha1 it was 19%; with AMPK-alpha2, 15%; in the test with ANKK1 it was 8%; in the test with ARK5 it was 10%; in the test on ASK1, 15%. Moreover, the “%Inh” value in the test on ASK2 is listed as 8%; in the test on AURKA, 16%; in the test with AURKB, 17%; with AURKC it was 12%; with AXL it was 10%; with BIKE, 21%. The “%Inh” value is recorded as 12% in the test with BLK; 0% in the test on BMPR1A; 6% in the test on BMPR1B; 9% with BMPR2; 33% in the test with BMX; 1% in the test on BRAF. Also, the “%Inh” value turned out to be 7% in the test with BRK and 11% in the test with BRSK1.

Turning to `Cc1cc(Nc2nc(-c3cccc(C)n3)nc3ccccc23)ccn1` [GW872411], the “%Inh” value in the test with ALK is 0%; with AMPK-alpha1 it was 0%; in the test with AMPK-alpha2, 0%; with ANKK1 it was 0%; with ARK5, 9%; with ASK1 it was 0%. In addition, the “%Inh” value came out at 0% with ASK2; 3% in the test with AURKA; 14% with AURKB; 0% with AURKC; 0% in the test on AXL; 0% in the test on BIKE. Further, the “%Inh” value in the test on BLK is recorded as 0%; in the test with BMPR1A it was 3%; with BMPR1B it was 0%; with BMPR2, 0%; with BMX it was 0%; in the test with BRAF, 0%. Also, the “%Inh” value in the test with BRK and with BRSK1 was 0% throughout.

With `CCS(=O)c1ccc(-c2coc3ccc(-c4nnc(C)o4)cc23)cc1` (stereo not shown), the “%Inh” value in the test with ALK worked out at 5%; in the test on AMPK-alpha1 it was 26%; in the test with AMPK-alpha2, 1%; with ANKK1, 30%; with ARK5 it was 0%; in the test on ASK1, 0%. Also, the “%Inh” value in the test on ASK2 is 0%; in the test on AURKA, 16%; in the test with AURKB, 1%; in the test with AURKC, 0%; in the test with AXL, 0%; with BIKE it was 0%. The “%Inh” value in the test on BLK amounted to 3%; with BMPR1A, 0%; in the test with BMPR1B, 6%; in the test on BMPR2, 15%; with BMX it was 18%; with BRAF, 0%. Moreover, the “%Inh” value in the test on BRK and in the test on BRSK1 was 0% each time.

(Values after article PMC5540273 (PLoS ONE, 2017).)
